Laboratory results from PubChem BioAssay (EPA / NIEHS).
Records with an inconclusive call do not appear. Active and inactive are the calls of the source. Rule for the calls: active = hit-call score of the fitted dose curve at least 0.9, where 1 is the maximum; inconclusive = response in the unintended direction; inactive = score below 0.9.

The compounds below were run against Cytochrome P450 3A4 (Homo sapiens) (UniProt P08684) (assay: NVS_ADME_hCYP3A4: NovaScreen (NVS) CYP450-related Enzyme Activity (ADME) Assay for human CYP3A4 (AID 2283110)).
Cytochrome P450 3A4 (Homo sapiens), sequence (P08684 whole entry, looked up): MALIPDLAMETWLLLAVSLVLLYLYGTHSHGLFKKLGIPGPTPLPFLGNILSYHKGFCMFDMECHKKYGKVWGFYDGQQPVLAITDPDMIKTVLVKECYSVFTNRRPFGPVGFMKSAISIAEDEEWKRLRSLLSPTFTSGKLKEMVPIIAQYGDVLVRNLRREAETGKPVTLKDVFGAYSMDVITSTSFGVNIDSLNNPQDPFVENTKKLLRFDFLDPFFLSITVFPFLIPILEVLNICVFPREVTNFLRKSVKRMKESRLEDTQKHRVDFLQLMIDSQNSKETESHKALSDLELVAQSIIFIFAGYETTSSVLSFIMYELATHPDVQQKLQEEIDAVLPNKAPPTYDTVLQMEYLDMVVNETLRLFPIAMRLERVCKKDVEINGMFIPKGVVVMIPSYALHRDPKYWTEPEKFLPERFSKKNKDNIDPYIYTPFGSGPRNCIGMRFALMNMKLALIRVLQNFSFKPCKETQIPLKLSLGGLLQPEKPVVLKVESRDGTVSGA
Method in brief: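 Compounds were first screened in duplicate at 10 uM against recombinant CYP3A4 produced in insect cells, then actives were run in concentration series. Enzyme activity was measured by fluorescence after 0.33 hour, with acetonitrile as baseline.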

| SMILES | AC50 | outcome |
| --- | --- | --- |
| FC(F)C(F)(F)OCC(Cn1cncn1)c1ccc(Cl)cc1Cl (centres undefined) | 6400 nM (active) |  |
| CC(C1CC1)C(O)(Cn1cncn1)c1ccc(Cl)cc1 (centres undefined) | 4560 nM (active) |  |
| CCOC(=O)CC(SP(=O)(OC)OC)C(=O)OCC (centres undefined) |  | inactive |
| CCCOCC(=Nc1ccc(Cl)cc1C(F)(F)F)n1ccnc1 | 522 nM (active) |  |

These compounds were tested against Cytochrome P450 2C19 (Homo sapiens) (UniProt P33261) (assay: NVS_ADME_hCYP2C19: NovaScreen (NVS) CYP450-related Enzyme Activity (ADME) Assay for human CYP2C19 (AID 2283113);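 for AC50: potency for inhibition seen as loss of fluorescent signal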).
Method in brief: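 Biochemical CYP2C19 inhibition screen: insect-cell recombinant protein plus fluorescent substrate, 1 h, fluorescence intensity. Acetonitrile defined baseline activity. Single 10 uM concentration in duplicate, with concentration-response follow-up for actives.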

| SMILES | AC50 | outcome |
| --- | --- | --- |
| CCOP(=S)(OCC)Oc1ccc([N+](=O)[O-])cc1 | 210 nM (active) |  |
| Nc1c(Cl)cc([N+](=O)[O-])cc1Cl |  | inactive |
| S=C1NCCN1 |  | inactive |
| CCOP(=O)(NC(C)C)Oc1ccc(SC)c(C)c1 (centres undefined) | 5920 nM (active) |  |
| CCC(CC)Nc1c([N+](=O)[O-])cc(C)c(C)c1[N+](=O)[O-] | 10000 nM (active) |  |
| CCCCOC(=O)c1ccccc1C(=O)O |  | inactive |
| CNc1cnn(-c2cccc(C(F)(F)F)c2)c(=O)c1Cl | 4350 nM (active) |  |
| CCOP(=S)(OCC)Oc1ccc2c(C)c(Cl)c(=O)oc2c1 | 428 nM (active) |  |
| CCCCSP(=O)(SCCCC)SCCCC |  | inactive |
| CSc1nc(NC(C)C)nc(NC(C)C)n1 | 13400 nM (active) |  |
| Cc1cc(C2CC2)nc(Nc2ccccc2)n1 |  | inactive |
| FC(F)C(F)(F)OCC(Cn1cncn1)c1ccc(Cl)cc1Cl (centres undefined) | 6.46 nM (active) |  |
| CC(C1CC1)C(O)(Cn1cncn1)c1ccc(Cl)cc1 (centres undefined) | 111 nM (active) |  |
| O=[N+]([O-])c1cc(C(F)(F)F)c(Cl)c([N+](=O)[O-])c1Nc1ncc(C(F)(F)F)cc1Cl | 1390 nM (active) |  |
| C[Si](Cn1cncn1)(c1ccc(F)cc1)c1ccc(F)cc1 | 36.6 nM (active) |  |
